Screen size: about 340,000 compounds; about 1,000 (0.29%) were called active. No stated cut-off is given here; in the data, inconclusive means inhibition above about 27% without an active follow-up result; inactive means below that. The list is a sample of the results. Results with a measured potency or affinity are listed apart.
Assay: H1N1 influenza NS1A inhibitors, functional cell based assay (AID 504329)
Conditions: percent inhibition, at 12.5 µM, active compounds read high

SMILES | inhibition
O=C(NNc1c2ccccc2nc2ccccc12)c1ccccc1Cl | -1.62% (inactive)
O=C(NNc1c2ccccc2nc2ccccc12)c1ccccc1O | -2.01% (inactive)
Cc1cccc(C)c1NC(=O)CN(C)C(=O)C(c1ccccc1)c1ccccc1 | -4.5% (inactive)
COc1ccc(COC(=O)CCS(=O)(=O)c2ccc(C)cc2)cc1F | -5.19% (inactive)
CCN(CC)CCCNc1ccc2ncn3c4ccc(O)cc4c(=O)c1c23 | 18.1% (inactive)
CCN(CC)CCNc1ccc(CO)c2sc3ccccc3c(=O)c12 | -1.15% (inactive)
CN(C)CCNc1ccc(CO)c2sc3ccc(O)cc3c(=O)c12 | 21.9% (inactive)
CN(C)CCNc1ccc(CO)c2oc3ccc(O)cc3c(=O)c12 | 2.86% (inactive)
CCOC(=O)N1CCN(C(=O)CN(C)S(=O)(=O)c2ccc3c(c2)c(=O)n(C)c(=O)n3C)CC1 | 1.25% (inactive)
CCn1nc(C)c(/C=N\NC(=O)c2cccc(OC)c2)c1C | -6.26% (inactive)
O=C(Nc1cccnc1)C1CCN(S(=O)(=O)c2cccc3nonc23)CC1 | 7.53% (inactive)
CCOc1cc(/C=C2\SC(=S)N(Nc3ccccc3)C2=O)ccc1O | -19.7% (inactive)
COc1cc(/C=C2\SC(=S)N(Nc3ccccc3)C2=O)ccc1O | 16.4% (inactive)
N#CC1=C2SCCN2C(=O)C(C#N)C12CCCCC2 (stereo not given) | -0.17% (inactive)
Cc1cc(C)c2oc(=O)cc(CN3CCN(Cc4ccccc4)CC3)c2c1 | 0.54% (inactive)
COc1cccc(-n2c(SCC(=O)NCc3cccs3)nc3ccccc3c2=O)c1 | 0.54% (inactive)
O=C(c1ccc(F)cc1)N1CCC(C(=O)N2CCN(S(=O)(=O)c3cccc(Cl)c3)CC2)CC1 | -5.53% (inactive)
CCOCCc1nnc(NC(=O)CN2C(=O)c3ccccc3C2=O)s1 | -7.03% (inactive)
CN(C)c1ncc(C2=C(Cl)C(=O)C(N3CCCC3)=C(Cl)C2=O)s1 | 8.59% (inactive)
CN1CCN(C2=C(Cl)C(=O)C(c3cnc(N4CCCCC4)s3)=C(Cl)C2=O)CC1 | 18.9% (inactive)

SMILES | inhibition
CN1CC(C(=O)c2ccc(Cl)cc2)C(c2ccccc2)C1 (stereo not given) | -3.51% (inactive)
COc1ccc(C(=O)C2CN(C)CC2c2ccc(Cl)cc2)cc1 (stereo not given) | -2.24% (inactive)
O=[N+]([O-])c1ccc2nc(N3CCCC3)sc2c1 | -13.2% (inactive)
COc1cc(Cl)c(C)cc1N1C(=O)CN(Cc2ccccc2)C1=S | -3.41% (inactive)
NS(=O)(=O)c1ccc(NC(=O)COC(=O)C2CCCCC2)cc1 | -11.2% (inactive)
Cc1ccc(S(=O)(=O)N2CC(O)C[C@H]2C(=O)OCC(=O)N2CCN(c3ccc(F)cc3)CC2)cc1C (stereo not given in full) | -4.2% (inactive)
CC(=O)Nc1ccc(NC(=O)COC(=O)C2CCCCC2)cc1 | -9.9% (inactive)
Cc1ccc(S(=O)(=O)N2CC(O)C[C@H]2C(=O)OCC(=O)Nc2ccc(N3CCOCC3)cc2)cc1C (stereo not given in full) | -8.01% (inactive)
O=C(COc1cc(F)ccc1[N+](=O)[O-])Nc1ccc(N2CCOCC2)cc1 | 6.79% (inactive)
CN1CCN(c2ccc(NC(=O)COc3ccccc3[N+](=O)[O-])cc2)CC1 | 0.13% (inactive)
O=C(CNCCC1=CCCCC1)Nc1ccccc1N1CCCCCC1 | -4.99% (inactive)
COc1ccc(NC(=O)CNCCC2=CCCCC2)cc1 | -5.53% (inactive)
COCc1cc(=O)[nH]c(SCC(=O)N2CCOCC2)n1 | -7.79% (inactive)
CC(=O)NC(CC(=O)OCC(=O)N1CCN(S(=O)(=O)c2ccc(Cl)cc2)CC1)c1ccccc1 (stereo not given) | -16.1% (inactive)
COCCN(C(=O)CSc1nnc(-c2ccncc2)n1C)c1c(N)n(CC(C)C)c(=O)[nH]c1=O | -15.9% (inactive)
CCSc1oc(-c2ccco2)nc1S(=O)(=O)c1ccc(F)cc1 | 5.79% (inactive)
c1ccc(COc2ccccc2CNC2CCCC2)cc1 | 0.14% (inactive)
O=C(/C=C/c1ccc(Cl)cc1)NCCCN1CCOCC1 | -7.22% (inactive)
CCC(Sc1nc2cc(OC)c(OC)cc2c(=O)n1CCc1ccc(OC)c(OC)c1)C(=O)NCCOC (stereo not given) | 7.7% (inactive)
COc1ccc(Cn2c(CCC(=O)NCc3ccco3)nc3cccnc32)cc1 | 0.67% (inactive)

SMILES | inhibition
CCc1nnc(NC(=O)c2cc(-c3ccncc3)nc3ccccc23)s1 | -12.1% (inactive)
Cc1ccc(N(C(=O)c2csnn2)C(C(=O)NC(C)(C)C)c2cccnc2)cc1 (stereo not given) | -8.33% (inactive)
CC1CN(c2ccc([N+](=O)[O-])c(NCCOc3ccccc3)c2)CCN1 (stereo not given) | 4.39% (inactive)
CC1CN(c2ccc([N+](=O)[O-])c(NCCOc3ccc(Cl)cc3)c2)CC(C)N1 (stereo not given) | 20.5% (inactive)
COCCN1C(=O)N[C@@H](CCc2ccccc2)[C@@H](C(=O)OC)[C@H]1C | -8.6% (inactive)
COc1ccccc1NC(=O)CSc1nnc(CNC(=O)c2cccs2)o1 | -6.38% (inactive)
O=C(Cn1cnc(S(=O)(=O)N2CCCCC2)c1)Nc1ccc(OC(F)(F)F)cc1 | 2.65% (inactive)
O=S(=O)(Nc1ccc2c(c1)OCCO2)c1c(F)cccc1F | -2% (inactive)
CNc1nc(Cl)nc(Nc2ccccc2)n1 | 6.99% (inactive)
NNc1nc(Nc2ccccc2)nc(Nc2ccccc2)n1 | -2.5% (inactive)
O=C(CCS(=O)CCC(=O)NCc1ccccc1)NCc1ccccc1 | -7.22% (inactive)
CCN1C(=O)/C(=C/C=C2/Sc3ccccc3N2CCO)SC1=S | 8.17% (inactive)
CCN1C(=O)/C(=C/C=C2\C=CN(CC)c3ccccc32)SC1=S | 21% (inactive)
CC(=O)c1ccc(N2CCN(C(=O)Cc3n[nH]c(=O)c4ccccc34)CC2)cc1 | 2.74% (inactive)
COc1cccc(CN(C)C(=O)c2cccc(OCc3ccccc3)c2)c1 | 5.5% (inactive)
Cc1cc(OC(C)C(=O)NCCN2CCOCC2)c2c(C)c(C)c(=O)oc2c1 (stereo not given) | 2.99% (inactive)
COC(=O)/C(N=Nc1c(C)n(C)n(-c2ccccc2)c1=O)=C(\C)O | 8.11% (inactive)
CCOC(=O)/C(N=Nc1c(C)n(C)n(-c2ccccc2)c1=O)=C(/O)c1ccccc1 | 3.43% (inactive)
Cc1c(N=N/C(C(=O)Nc2ccccc2)=C(/O)c2ccccc2)c(=O)n(-c2ccccc2)n1C | 12.5% (inactive)
CC(=O)/C(N=Nc1c(C)n(C)n(-c2ccccc2)c1=O)=C(\C)O | 1.66% (inactive)

Reference: PubChem BioAssay AID504329 (Southern Research Specialized Biocontainment Screening …, 2011)
